Assay outcomes: PubChem, University of Kansas High Throughput Screening Laboratory
mHTT-CaM PPI inh – mutant huntingtin-calmodulin interaction inhibitors – biochemical, AlphaScreen, primary screen; P42858; AlphaScreen His-mHTT/GST-CaM binding, luminescence; inhibition, % at 15 µM; hit rate 3.6% among 190,000; AID 1671202, 2021;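 note: 0% = both proteins with DMSO and 100% = one protein alone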
Pf apPOL block – Pf-apPOL inhibitors, biochemical, fluorescence; Plasmodium falciparum apicoplast DNA polymerase (apPOL); Recombinant Pf-apPOL, molecular beacon fluorescence, 1.5 h; inhibition, % at 10 µM; hit rate 0.25% among 210,000; AID 1794808, 2022
Numbers without * were called inactive; i = inactive; . = not tested or not shown. Shown is part of a subset that was picked to be rich in hits. Cut-off read from the data, not from the text of the source: active = inhibition above about 50%; inactive = the rest.

SMILES	mHTT-CaM PPI inh	Pf apPOL block
CC1CCN(C(=O)c2ccc(OCC3CCCN(C(=O)c4ccco4)C3)cc2)CC1 (stereo unspecified)	9	8
O=C(c1cccs1)N1CCN(c2[nH]ncc2-c2ccncc2)CC1	0	-7
Cc1ccc(S(=O)(=O)N=C2C=CC(=O)C=C2)c(C)c1	39	-7
Cc1ccc(COC[C@H](CC(C)C)N2CCN(C(=O)c3cccc(C(F)(F)F)c3)CCC2=O)cc1	91*	-2
CCOc1cccc(CNc2cccc(F)c2)c1O	7	-4
CCN(CC)S(=O)(=O)c1ccc2[nH]cc(C(=O)NCCCN3CCCC3=O)c(=O)c2c1	51*	-24
COc1cc(/C=C2/SC(c3ccc(C)cc3)=NC2=O)cc(OC)c1O	42	5
N#CC1=C(N)Oc2n[nH]c(-c3cccc([N+](=O)[O-])c3)c2C1c1ccc(O)cc1 (stereo unspecified)	14	7
COc1ccc(CC(=O)Nc2sc(-c3ccccc3)cc2C(N)=O)cc1OC	83*	-42
O=[N+]([O-])c1cccc(CNc2cccc(F)c2)c1	0	11
O=C(c1ccc(F)cc1)N1CCC(CCNS(=O)(=O)c2cccc3cccnc23)CC1	45	-4
O=C(Nc1cccnc1)C(=O)Nc1cccnc1	82*	-5
CCOc1cccc(N2C(=O)NC(=O)/C(=C\c3ccc(Oc4ccc([N+](=O)[O-])cn4)cc3)C2=O)c1	50*	-7
CC1(C(=O)O)CCC(C(=O)N2CCc3ccccc32)C1(C)C (stereo unspecified)	5	-14
O=C1C(Br)=C(Br)C(=O)C(Br)=C1Br	81*	7
O=C(Nc1cccc(Cl)c1)Nc1cccc2cccnc12	-2	-5
CN1CCN(CC(O)COc2ccc(C34CC5CC(CC(C5)C3)C4)cc2)CC1 (stereo unspecified)	96*	6
COc1ccc(/C=C2\N=C(c3ccc(OC)c(OC)c3)OC2=O)cc1OC	15	-4
O=C(Nc1cccc(-c2nc3ccccc3o2)c1)c1ccccc1I	-4	-4
CC(C)NCC(O)COc1ccc(C23CC4CC(CC(C4)C2)C3)cc1 (stereo unspecified)	100*	-5
N#C/C(=C(/O)c1ccc(I)cc1)c1nc2ccccc2[nH]1	-3	-2
CCC(=O)N(C)CC(=O)N1N=C(c2ccc(F)cc2)CC1c1ccc(F)cc1 (stereo unspecified)	66*	0
COc1ccc(C2/C=C\CN(C(=O)C3CCCC3)[C@@H](C)C(=O)N2Cc2ccc(F)cc2)cc1 (stereo partly specified)	43	-2
COc1ccc(OCC(=O)Nc2cccc(-c3nc4ncccc4o3)c2)cc1	3	5
Cc1noc(COC2CCN(S(=O)(=O)c3c(C)noc3C)CC2)n1	-1	0
SMILES	mHTT-CaM PPI inh	Pf apPOL block
COc1ccc(CN2COc3ccc4c(c3C2)OC(=Cc2cccc(OC)c2OC)C4=O)cc1OC	-3	-6
COC(=O)C=C1SC(c2ccccc2)=NC1=O	.	i
CCN(CC)S(=O)(=O)c1ccc(-c2csc(=Nc3ccc(C)cc3)n2C)cc1	-1	-9
Cc1ccc(Cc2c(C)nc3nc(SCC(=O)NC4CC4)nn3c2C)cc1	3	-2
CCOc1nc(NCCN2CCOCC2)nc(Nc2ccc(I)cc2)n1	57*	6
O=C(Cc1ccccc1)Nc1ccc(Nc2ccccc2)cc1	62*	-4
CCCNc1cc(N2CCCC(CCC(=O)N(CC)CC)C2)ncn1 (stereo unspecified)	5	-5
Cc1ccc(C2=NN(C(=O)CN3CCOCC3)C(c3ccccc3C)C2)c(C)c1 (stereo unspecified)	86*	-2
COC(=O)c1ccc(Oc2coc3c4c(ccc3c2=O)OCN(Cc2ccc(OC)cc2)C4)cc1	19	-18
Nc1ncnc(NCCc2ccccc2)c1[N+](=O)[O-]	0	-7
Cc1ccc(CN2CCc3c(cc(C(=O)NCc4ccco4)n3C)C2)cc1	62*	1
CC(C)CN(Cc1c(O)ccc2c1OC(=Cc1cccnc1)C2=O)CC(C)C	15	5
O=C(c1ccc2nc(-c3ccco3)c(-c3ccco3)nc2c1)N(CCO)c1ccccc1	67*	2
CCCn1cc2c3c(cccc31)CN(C(=O)Nc1ccc(OC)cc1)CC2	13	0
COc1ccc(CC(=O)Nc2ccc3c(c2)Cc2ccccc2-3)cc1OC	-3	-2
CC1CCCN(S(=O)(=O)c2cc(C(=O)Nc3ccc(Cl)c(Cl)c3)ccc2F)C1 (stereo unspecified)	-11	-8
COc1ccc(C2CC(=O)c3c(O)cc(O)cc3O2)cc1O (stereo unspecified)	.	0
CC1CCN(C(c2ccc(N(C)C)cc2)c2cc(C(C)(C)C)c(O)c(C(C)(C)C)c2)CC1 (stereo unspecified)	66*	-7
CC(C)(C)OC(=O)Cn1c2ccccc2c2cc(N)ccc21	73*	-4
